IMPase inh = membrane-permeable compound that blocks inositol monophosphatase; P97697; CHO-M1 cells, IP1 accumulation, HTRF TR-FRET ratio; inhibition (IP1 accumulation), % at 46.1 µM; 120,000 tested, under 10 active; AID 901; active means well fitted curve in the direction sought with a large enough effect in the signal ratio, not every such curve was filed as active; inconclusive means small, poorly fitted or top-dose-only effect, or a change in a side signal; inactive means no such curve, though single readings can be large or run the other way; the % refers to the signal ratio;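 further: cells stimulated with carbachol in lithium chloride buffer; plate controls were DMSO basal wells for no effect and reference inhibitor wells for full effect; higher means more IMPase inhibition seen as more IP1 and lower FRET ratio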
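The IP-One HTRF competitive assay in carbachol-stimulated CHO-M1 cells quantifies cellular IP1. Compounds spanned up to 46 uM final, and activity is expressed as AC50 from concentration-response fits of the ratio and donor data.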
ALOX12 inhib = 12-hLO (ALOX12) enzyme inhibition; P18054; AID 1452; 0.12% of 150,000 active; Potency, µM (top dose mostly 57.1 µM), for inactives: at the top dose activity change, negative = inhibition, actives largely listed as inhibitors; purified 12-hLO, xylenol orange hydroperoxide absorbance; further: potency means the concentration at half of the fitted maximal effect; nearly all actives have a fitted effect of over 55% in size
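Hydroperoxide output read as Fe(III)-xylenol orange absorbance, 573-to-405 nm ratio, after 30 min reaction with 40 uM arachidonic acid. Enzyme: 150 nM purified human 12hLO, 15 min compound preincubation; 25 mM Hepes pH 7.0, room temperature.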
NPSR antag = antagonists of human neuropeptide S receptor cAMP signaling. CHO-NPSR cells, cAMP TR-FRET, antagonist mode. Potency, µM (doses to about 38.3 µM), for the others: at the top dose activity change, negative = inhibition, most hits filed as inhibitors. Q6W5P4. 1% of 220,000 active; further: potency means the concentration at half of the fitted maximal effect; nearly all actives have a fitted effect of over 50% in size
Target sequence (Q6W5P4 whole entry, looked up): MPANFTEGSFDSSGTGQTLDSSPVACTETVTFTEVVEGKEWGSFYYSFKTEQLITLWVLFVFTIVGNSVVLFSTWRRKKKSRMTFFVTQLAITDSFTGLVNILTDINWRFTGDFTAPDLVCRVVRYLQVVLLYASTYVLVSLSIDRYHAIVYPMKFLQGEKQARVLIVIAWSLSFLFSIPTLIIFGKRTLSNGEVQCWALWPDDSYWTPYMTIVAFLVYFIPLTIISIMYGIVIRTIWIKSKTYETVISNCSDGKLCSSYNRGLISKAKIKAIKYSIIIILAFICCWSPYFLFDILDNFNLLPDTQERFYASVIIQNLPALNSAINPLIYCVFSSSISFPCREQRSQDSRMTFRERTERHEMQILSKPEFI
ALDH1A1 inh = ALDH1A1 (human) enzyme inhibition; P00352; Purified ALDH1A1, NADH fluorescence, propionaldehyde substrate; Potency, µM (series often up to 75.3 µM), for inactives: top-dose activity, negative = inhibition, hits mostly inhibitors; 7.3% of 220,000 active; active means well fitted inhibition curve with a large enough effect, not every such curve was filed as active; inconclusive means small, poorly fitted or top-dose-only effect, or another doubt; inactive means no such curve, though single readings can be large or run the other way;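 further: potency means the concentration at half of the fitted maximal effect; plate controls were no enzyme wells and a reference inhibitor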
IMPase Li inh = membrane-permeable IMPase blocker, potentiated with lithium. Potency, µM (series often up to 59.4 µM), for inactives: at the highest dose activity, negative = IMPase inhibition, hits mostly inhibitors. CHO-M1 cells, IP1 TR-FRET (IP-One), carbachol + lithium. 0.35% of 210,000 active;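 further: IP1 builds up when IMPase is blocked and the TR-FRET signal falls; potency means the concentration at half of the fitted maximal effect; plate controls were basal vehicle for no effect and high inhibitor control for full effect; nearly all actives have a fitted effect of over 50% in size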
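Steps: plate 2000 CHO-M1 cells per well and culture 16–30 h; add compound and lithium; incubate 30 min, 37C; add d2-IP1 tracer and Eu cryptate anti-IP1 antibody in lysis buffer; read after 10 min at room temperature.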
HPGD block = HPGD (human) dehydrogenase inhibition | P15428 | purified HPGD, NADH fluorescence kinetic, PGE2 substrate | Potency, µM, without a hit: at the highest dose activity change, negative = inhibition, actives largely listed as inhibitors | 4.3% of 150,000 active | AID 894; active means well fitted inhibition curve with a large enough effect, not every such curve was filed as active; inconclusive means small, poorly fitted or top-dose-only effect, or another doubt; inactive means no such curve, though single readings can be large or run the other way; further: potency means the concentration at half of the fitted maximal effect
Target sequence (P15428 whole entry, looked up): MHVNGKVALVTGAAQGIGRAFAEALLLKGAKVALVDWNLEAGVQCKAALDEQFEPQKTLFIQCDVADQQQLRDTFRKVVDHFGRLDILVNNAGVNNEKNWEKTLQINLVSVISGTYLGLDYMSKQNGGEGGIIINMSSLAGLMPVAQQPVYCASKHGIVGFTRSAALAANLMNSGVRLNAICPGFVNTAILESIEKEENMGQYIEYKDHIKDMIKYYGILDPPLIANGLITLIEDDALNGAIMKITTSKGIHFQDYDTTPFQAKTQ
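20 nM HPGD preincubated 15 min at room temperature with compound in 50 mM Tris-HCl pH 8, 0.01% Tween 20. Started with 1 mM NAD+ and 30 uM prostaglandin E2; NADH fluorescence (360/450 nm) read 5 times over 30-s intervals, last minus first.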
Starred values were filed as active, the others as inactive; ? = inconclusive; / = no result given; [ ] = remark or other dose. A selection: hits, their analogues and other compounds. The true share with any hit is near 8.9%. Unless noted, the call rests on the fitted dose curve; in most records, active means well fitted curve in the direction sought with a large enough effect; inconclusive means small, poorly fitted or top-dose-only effect, or another doubt; inactive means no such curve, though single readings can be large; an effect the other way counts as inactive or inconclusive. Unless noted, on the % scale 0 is the no-effect control and ±100 the full control effect.

SMILES	IMPase inh	ALOX12 inhib	NPSR antag	ALDH1A1 inh	IMPase Li inh	HPGD block
CC(C)NC(=O)/C(C#N)=C\c1ccc(N(C)C)o1	/	/	-5%	?	13%	/
CCOc1ccc(NC(=S)NCCCN2CCN(C3CCCCC3)CC2)cc1	/	-2%	32%	10%	7%	-11%
N#Cc1c(NC(=S)NC(=O)Cc2cccs2)sc2c1CCCCC2	-8	-30%	-4%[46.1 µM]	4µM*	1%[38.3 µM]	-27%
Oc1ccc(N=Cc2cc(Br)c(N3CCOCC3)o2)cc1	/	-17%	-7%	8.9µM*	41%	-25%
CCC(Sc1ncccc1C(=O)OC(C)C)C(=O)NCc1ccco1 (stereo not drawn)	-8	-5%	-13%[46.1 µM]	-4%	22%[38.3 µM]	2%
CC1CN=C2C(C(=O)Nc3ccccc3)=C(O)CC(c3ccccc3)N21 (stereo not drawn)	/	-1%	-21%	?	2%	-14%
CC(C)(C)Nc1nc(N2CCCC2)nc(N2CCCC2)n1	3	-7%	-18%[46.1 µM]	0.5µM*	-4%[38.3 µM]	-6%
COC(=O)c1ccc(CNC(=O)c2coc3ccccc3c2=O)cc1	/	/	1%	3%	-8%	/
COC(=O)[C@H](CCSC)NC(=O)NCCc1ccccc1F	2	8%	-7%[46.1 µM]	11%	18%[38.3 µM]	2%
CCOC(=O)C1=C(c2ccccc2)NC(=O)NC1c1cc(Cl)c(O)c(OC)c1 (stereo not drawn)	/	/	-6%	11%	1%	/
CC(=O)c1ccc(NS(=O)(=O)c2ccc(C(C)(C)C)cc2)cc1	/	/	19%	13µM*	12%	/
CCN(CC)S(=O)(=O)c1ccc(N2CCOCC2)c(NC(=O)c2cc(=O)[nH]c3ccccc23)c1	/	/	-9%	14µM*	2%	/
CC(C)OC(=O)c1c2c(n3ccccc13)C(=O)c1ccccc1C2=O	-10	-1%	-1%	?	18%	-13%
OCCC1CN(Cc2nc3ccccc3s2)CCN1C1CCCC1 (stereo not drawn)	/	/	-5%	-13%	33%	/
C[N+]1(CCN2C(=O)C3CC=C(Cl)CC3C2=O)CCOCC1 (stereo not drawn)	10	-7%	-16%[46.1 µM]	-2%	/	/
Cc1ccc(CSCc2nnc(SCC(=O)N3CCN(c4ccccc4)CC3)n2C)cc1	13	1%	-14%[46.1 µM]	0%	36%[38.3 µM]	-19%
CN1/C(=C/C=N/n2cnnc2)C(C)(C)c2ccccc21	3	-8%	10%[46.1 µM]	3%	14%[38.3 µM]	-24%
COCCn1c(SCC(=O)Nc2nnc(C)s2)nnc1-c1cc2ccccc2cc1O	6	-13%	?	?	13%[38.3 µM]	?
O=C(NC(=S)Nc1cc(S(=O)(=O)N2CCOCC2)ccc1N1CCOCC1)C1CCCC1	/	/	-28%	3%	-2%	/
CC(C)CCn1c(=O)c2ccccc2n2c(CCl)nnc12	/	/	?	25µM*	6%	/
CCCCn1cnc2c(sc3nc4c(cc32)CSC(C)(C)C4)c1=O	/	-5%	-20%	1.1µM*	-28%	-17%
CCOC(=O)C1CCCN(C(=O)c2ccc(Cl)c(S(=O)(=O)N3CCCCCC3)c2)C1 (stereo not drawn)	/	/	-8%	?	12%	/
CCN(CC(=O)Nc1ccc2c(c1)OCO2)Cc1nc2ccccc2c(=O)[nH]1	6	-3%	-8%[46.1 µM]	?	-4%[38.3 µM]	-6%
CC(C)OC(=O)n1c(=S)oc2ccccc21	1	0%	-8%[46.1 µM]	7.1µM*	14%[38.3 µM]	?
COc1ccc(NC(=O)C/C(C)=N/NC(=O)c2cnccn2)cc1	/	/	8%	-4%	3%	/
SMILES	IMPase inh	ALOX12 inhib	NPSR antag	ALDH1A1 inh	IMPase Li inh	HPGD block
CCN(CC)c1ccc(NC(=O)c2nc3nc(C)cc(C(F)F)n3n2)cc1	?	2%	?	11µM*	99%[38.3 µM]	22µM*
CCCCn1c(=O)c(-[n+]2ccccc2)c([O-])c2ccccc21	6	5%	-17%[46.1 µM]	14µM*	0%[38.3 µM]	-11%
COc1cc2cc(Br)cc(Br)c2nc1C	?	5%	?	?	13µM*	-15%
Cc1cc(OCC(=O)Nc2ccc(F)c(F)c2)nc(C(C)C)n1	6	2%	-2%[46.1 µM]	25µM*	2%[38.3 µM]	-12%
O=C(CSc1nnc(Cc2cccs2)n1Cc1ccco1)Nc1ccc(Cl)cc1Cl	16	?	-25%[46.1 µM]	?	9%[38.3 µM]	-20%
COCCCNC(=O)CN(c1cccc(Cl)c1)S(C)(=O)=O	-6	4%	14%[46.1 µM]	2µM*	9%[38.3 µM]	-9%
O=C(NCCCN1CCCC1=O)c1ccccc1NS(=O)(=O)c1ccc(Br)cc1	6	-3%	-7%[46.1 µM]	?	1%[38.3 µM]	?
COn1c(SC2CCCCC2)nc2ccccc2c1=O	-7	-2%	-29%[46.1 µM]	32µM*	-1%[38.3 µM]	32µM*
O=S(=O)(CCN1CCN(c2ccccn2)CC1)c1ccc(Cl)cc1Cl	/	/	-5%[7.67 µM]	/	/	/
CCOC(=O)c1[nH]c2ccccc2c1NC(=O)C(C)(C)C	4	-3%	1%[46.1 µM]	?	7%[38.3 µM]	?
CCOC(=O)N1CCC(NC(=O)C(NC(=O)C2CCCCC2)C(C)C)CC1 (stereo not drawn)	3	-2%	5%[46.1 µM]	11%	12%[38.3 µM]	?
COc1ccc(C(=O)OC(C)C(=O)Nc2cc(C(F)(F)F)ccc2Cl)c(OC)c1OC (stereo not drawn)	5	-2%	-8%	10%	13%	25µM*
C[n+]1ccn(CC(=O)c2ccc(Br)cc2)c1	/	2%	10%	-2%	-2%	5%
Cc1ccc(/C=C2/NC(=O)N(Cc3ccccc3F)C2=O)o1	1	-11%	13%	16µM*	0%	-17%
COc1ccc(-c2cc(C(=O)O)c3ccccc3n2)c(OC)c1	-3	-14%	0%[46.1 µM]	-11%	0%[38.3 µM]	-2%
O=S(=O)(Nc1ccc(Cl)cc1)c1ccc(N2CCOCC2)c(NC(=S)NCCN2CCOCC2)c1	/	/	-10%	8.9µM*	7%	/
CC(=O)Nc1ccc(S(=O)(=O)Nc2nc3ccccc3s2)cc1	9	-5%	-2%[46.1 µM]	-6%	36%[38.3 µM]	-19%
Cc1cc(C)nc(SCC(=O)Nc2ccc(S(=O)(=O)Nc3onc(C)c3C)cc2)n1	3	4%	18%[46.1 µM]	26%	1%[38.3 µM]	-5%
CCOc1ccc(N2C(=O)CC(NC3CCCCNC3=O)C2=O)cc1 (stereo not drawn)	23	-1%	-5%[46.1 µM]	20µM*	6%	-3%
CCOc1ccc(Br)cc1C(=O)Nc1ccc(C(=O)NCC(C)C)cc1	/	3%	?	-2%	10µM*	2µM*
c1ccc2c(c1)CCc1c-2nc2ccccc2c1N1CCOCC1	/	/	42%	10%	/	/
CCc1nnc(NS(=O)(=O)c2ccc(N=Cc3c(C)[nH]n(-c4ccc(C)c(C)c4)c3=O)cc2)s1	-1	0%	-33%	11µM*	6%	16µM*
COc1ccccc1NC(=S)NC(NC(=O)c1ccco1)C(Cl)(Cl)Cl (stereo not drawn)	-11	-8%	13%	14µM*	23%	-21%
O=C1C(=O)c2ccc(-c3ccccc3)cc2-c2ccccc21	?	2%	4µM*	1%	16%	-12%
O=c1[nH]c(=O)n(Cc2ccccc2)c2nc(-c3ccc(Oc4ccc(F)cc4)c([N+](=O)[O-])c3)n(CCO)c12	5	0%	6.3µM*	0%	7%	-25%
Cc1ccc(-n2nnnc2SCC#N)cc1	/	/	13%	-7%	8%	/
